# Screening results as filed in PubChem BioAssay.
# The list is not random: actives were taken first. Their share in the collection is about 12%.
# SARS PLpro yeast: qHTS of Yeast-based Assay for SARS-CoV PLP. S. cerevisiae expressing SARS-CoV PLpro, growth rescue. Potency, µM (top dose mostly 32.9 µM), most hits filed as activators. hit rate 0.19% among 330,000; calls by dose curve; also: nearly all actives have a fitted effect of over 55% in size
# Pf growth 96h: Primary qHTS for delayed death inhibitors of the malarial parasite plastid, 96 hour incubation; Potency, µM (highest dose often 28.7 µM), actives largely listed as inhibitors; hit rate 6.9% among 320,000; AID 504834, 2011; P. falciparum luciferase reporter growth, 96 h
#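 Two parasite generations (96 h, 37 C, 5% CO2) of compound exposure in infected erythrocytes (0.05% parasitemia, 2% hematocrit). Luciferase-reporter P. falciparum; decreased luminescence indicates inhibited growth, aimed at apicoplast-acting delayed death.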
# Sm TGR inh: qHTS Assay for the Inhibitors of Schistosoma Mansoni Peroxiredoxins | Schistosoma mansoni thioredoxin glutathione reductase (TGR), Q962Y6 | purified TGR, DTNB reduction, TNB absorbance 405 nm | Potency, µM (doses to about 114 µM), usual class: inhibitors | hit rate 3% among 360,000 | AID 485364, 2010; also: nearly all actives have a fitted effect of over 60% in size
#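 TGR 20 nM + NADPH 100 uM (dispensed conc.), cpd preinc 15 min RT; start with NADPH (500 uM addition) then DTNB (15 mM addition). Kinetic TNB absorbance, 405 nm filter. Four-parameter Hill fit across titration.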
# Pf growth 48h: Primary qHTS for delayed death inhibitors of the malarial parasite plastid, 48 hour incubation; P. falciparum luciferase growth in erythrocytes, 48 h; Potency, µM (highest dose often 28.7 µM), usual class: inhibitors; hit rate 5.9% among 310,000; AID 504832, 2011
#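 Firefly luciferase activity from engineered P. falciparum reports growth; inhibitors lower the luminescent signal. Cultures contained 2% hematocrit erythrocytes at 0.1% final parasitemia.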
# A number is an active result; . = inactive; ? = inconclusive; / = no result given; ! = not active in a repeat; [ ] = remark or other dose. Unless noted, calls follow the shape of the dose curve; as a rule, active = well fitted curve in the direction sought with a large enough effect; inconclusive = small, poorly fitted or top-dose-only effect, or another doubt; inactive = no such curve, though single readings can be large; an effect the other way counts as inactive or inconclusive.
SMILES,SARS PLpro yeast,Pf growth 96h,Sm TGR inh,Pf growth 48h
COC(=O)c1cc2oc(C)cc2n1Cc1ccccc1Cl,/,/,.,/
COc1ccc(-c2cc(C(F)(F)F)nc(N3CCN(C)CC3)n2)cc1OC,.,5.22µM,.,?
O=C(Nc1ccc(Oc2ccc(NC(=O)Nc3ccccc3Cl)cc2)cc1)Nc1ccccc1Cl,.,1.5µM,.,1.9µM
CC(=O)c1sc(NC(=O)c2ccccc2F)nc1-c1ccccc1,.,.,.,.
COC(=O)C1=C(c2cccc(OCc3ccccc3)c2)C[C@@H]2CC[C@H]1N2C(=O)NCc1ccc(C(F)(F)F)cc1,.,5.2µM,.,13µM
C/C(=N\Nc1nc(C)cc(C)n1)c1ccc(N2CCOCC2)cc1,.,?,.,?
COc1cccc(NC(=S)N(CCCN2CCOCC2)C(C)c2cc3cccc(OC)c3o2)c1 (stereo not drawn),.,2.1µM,.,?
Cc1cccc2nc(CSc3nc4[nH]ncc4c(=O)n3-c3ccccc3Cl)cc(=O)n12,.,9.3µM,.,9.3µM
CN1CCC[C@@H]1c1cccnc1,/,15.1µM,/,.
Cc1ccccc1-n1nc2c(c1NC(=O)c1ccc(Br)o1)CSC2,.,.,31.6µM,?
O=C1C2C(C(=O)N1/N=C/c1cc(Br)cc([N+](=O)[O-])c1O)C1C=CC2C12CC2 (stereo not drawn),.,11.7µM,.,?
COc1cccc(C(=O)Nc2nc(-c3ccc(S(=O)(=O)N4CCOCC4)cc3)cs2)c1,?,.,.,11.7µM
CCOc1cc(N2CCOCC2)c(OCC)cc1NC(=O)c1c(-c2ccccc2)noc1C,.,?,.,?
CCNC(=S)N1CCN(c2ccc([N+](=O)[O-])cc2)CC1,.,6.6µM,.,12µM
Cc1nn(Cc2ccccc2)c2sc(C(=O)N3CCN(Cc4ccc5c(c4)OCO5)CC3)cc12,/,?,.,10.4µM
COc1cccc(Cn2c(=O)n(Cc3ccccc3)c(=O)c3c2c2cc(OC)ccc2n3C)c1,/,/,.,/
COc1ccc(N=C2S/C(=C\c3ccc(N4CCOCC4)o3)C(=O)N2CCc2c[nH]c3ccccc23)cc1,.,?,13µM,?
CCN(C(=O)CN1C(=O)/C(=C/c2ccccc2F)SC1=S)C1CCS(=O)(=O)C1 (stereo not drawn),.,?,.,.
CCCOc1ccc(CSCCNC(=S)Nc2ccccc2)cc1,?,?,.,13.1µM
Brc1ccc(C2C3=C(Nc4ncnn42)c2ccccc2OC3c2ccncc2)cc1 (stereo not drawn),.,/,.,13.1µM
Cc1ccc(CNC(=O)c2ccc3c(=O)n(CCCN4CCCC4=O)c(=S)[nH]c3c2)cc1,.,.,.,/
Cc1cc(Cl)ccc1NS(=O)(=O)c1c(C(=O)N2CCCCCC2)c(C)n(C)c1C,/,/,.,/
O=c1/c(=C/c2ccco2)sc2n1CN(c1ccccc1)CN=2,.,.,.,/
Cc1[nH]c2ccccc2c1SCc1nnc(SCc2ccc(Cl)cc2)n1C,.,?,.,14.7µM
CCCCCn1c(=O)c(C(=O)NCc2ccncc2)c(O)c2ccccc21,.,.,.,1.7µM
SMILES,SARS PLpro yeast,Pf growth 96h,Sm TGR inh,Pf growth 48h
CC(C)NC(=O)Cn1nc(N2CCN(c3ccccc3)CC2)ccc1=O,/,/,.,/
CCc1ccccc1NC(=O)C(=O)NCCc1sc(-c2cccc(F)c2)nc1C,/,/,.,/
CCn1cnc2c(=O)oc3ccc(S(=O)(=O)N4CCN(c5cc(C)ccc5C)CC4)cc3c21,/,/,.,/
COc1cc(C(C(=O)NC(C)(C)C)N(Cc2ccccc2)C(=O)c2cnccn2)cc(OC)c1OC (stereo not drawn),.,?,.,.
CCn1c(=O)c(C(=O)NCc2ccc(F)cc2)c(O)c2ccccc21,.,12µM,.,.
CC(NC(=O)c1ccccc1Cl)C(=O)N1CCN(Cc2ccc3c(c2)OCO3)CC1 (stereo not drawn),.,.,14.1µM,.
Cc1ccccc1OCC(=O)NCc1ccccc1,.,3.7µM,.,.
N=c1c2cn[nH]c2nc(SCC(=O)c2ccc(Br)cc2)n1-c1ccc(Br)cc1,.,7.4µM,.,.
CC(=O)Nc1ccc(CN2CCN(c3cccc(C(F)(F)F)c3)CC2)cc1,.,.,.,/
CCN(CC)CCN1CCn2c3c(c4cc(C)ccc42)CCCC31 (stereo not drawn),.,9.28µM,.,3.7µM
COc1cc(C(=O)Nc2ccc(C)c(S(=O)(=O)N(C)C)c2)ccc1OCC(=O)N1CCOCC1,.,.,.,.
O=C(COC(=O)c1cccc(S(=O)(=O)N2CCOCC2)c1)NCCc1ccccc1,.,.,.,.
Cc1cccc(NC(=S)NC2CCCCC2)n1,.,.,.,5.2µM
CN1C(=O)C(=Cc2ccc(N3CCCCCC3)o2)C(=O)N(C)C1=S,.,/,35µM,.
O=C(Nc1ccccc1)Nc1cccc(Cl)c1Cl,.,.,.,.
CN(C)S(=O)(=O)c1cccc(NC(=O)c2cccc(S(=O)(=O)N3CCCCCC3)c2)c1,.,4.65µM,.,13.1µM
CN1C(=O)C(=Cc2ccc(N3CCOCC3)o2)C(=O)N(C)C1=O,.,.,?,.
COc1ccc(OC)c(/C=N/NC(=O)CNC(=O)c2ccc(S(=O)(=O)N3CCCC3)cc2)c1,.,4.1µM,.,.
O=C(Nc1cccc(C(F)(F)F)c1)C12CC3CC(CC(C3)C1)C2,.,.,.,13.1µM
c1ccc(Cc2noc(CN3CCCN(C4Cc5ccccc5C4)CC3)n2)cc1,.,.,25µM,?
COc1ccc(C2C(C#N)=C(N)N(c3ccccc3)C3=C2C(=O)CCC3)cc1Cn1cc([N+](=O)[O-])cn1 (stereo not drawn),.,15µM,.,8.3µM
CCCc1cc(C(=O)N(C)CC(=O)Nc2ccc(OCC)c(OCC)c2)sc1C,.,?,.,?
CCCCSCCCNC(=O)c1ccc2c(c1)N(CC)C(=O)c1ccccc1S2=O (stereo not drawn),.,.,.,13µM
Cc1ccc(N2C(N)=C(C#N)C(c3cccnc3)C3=C2CCCC3=O)cc1 (stereo not drawn),.,?,.,?
CN(Cc1ccco1)C(=O)CN1C(=O)NC2(CCCC2)C1=O,.,/,/,/
SMILES,SARS PLpro yeast,Pf growth 96h,Sm TGR inh,Pf growth 48h
Cc1cc2nnc(SCc3ccc(F)cc3)n2c2ccccc12,/,/,.,/
Cc1onc(-c2c(Cl)cccc2Cl)c1C(=O)N1CCN(Cc2ccccc2)CC1,.,?,.,?
COc1ccc(C2N(S(=O)(=O)c3ccccc3)CCN2S(=O)(=O)c2ccc(C)cc2)cc1 (stereo not drawn),?,9.3µM,.,/
CCN(CC)CCN(Cc1cc2cc3c(cc2[nH]c1=O)OCCO3)C(=S)NCCCN(C)C,.,.,?,.
CCN1C(=O)c2ccccc2Sc2ccc(C(=O)NCCCN(CC(C)C)CC(C)C)cc21,.,.,.,10µM
CCC(C)[C@H]1COCCS(=O)(=O)N1Cc1ccc(Cl)cc1Cl (stereo partly drawn),.,?,.,.
COc1cc2[nH]c(=O)c(C(=O)NCc3ccc(F)cc3)c(O)c2cc1OC,.,3.3µM,.,.
CCC(=O)Nc1ccc(S(=O)(=O)NCc2cccn2Cc2cccc(C)c2)cc1,/,/,.,/
COc1ccc(-n2nc(C(=O)NCC(=O)N3CCN(Cc4ccccc4)CC3)c3ccccc3c2=O)cc1OC,.,1µM,.,?
O=S(=O)(c1ccc(Cl)cc1Cl)N1CCCC1c1cccnc1 (stereo not drawn),.,?,.,?
CS(=O)(=O)c1ccc(C(=O)OCC(=O)Nc2cccnc2Cl)cc1[N+](=O)[O-],.,/,/,/
CCn1c(=N)n(CC(O)COc2ccc(C)cc2)c2ccccc21 (stereo not drawn),.,13µM,.,3.7µM
